# Screens (PubChem)
# Sampled rows, rich in hits. Any-hit rate of the full collection: about 9%.
# IMPase Li inh – IMPase inhibition in cells with lithium potentiation. Potency, µM (top dose mostly 59.4 µM), for inactives: top-dose activity, negative = IMPase inhibition, usual class: inhibitors. 210,000 tested, 0.35% active. CHO-M1 cells, IP1 TR-FRET (IP-One), carbachol + lithium; active = well fitted curve in the direction sought with a large enough effect; inconclusive = small, poorly fitted or top-dose-only effect, or another doubt; inactive = no such curve, though single readings can be large; an effect the other way counts as inactive or inconclusive;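 also: IP1 builds up when IMPase is blocked and the TR-FRET signal falls; plate controls were basal vehicle for no effect and high inhibitor control for full effect; nearly all actives have a fitted effect of over 50% in size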
#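 Test compounds were applied to CHO-M1 cells previously cultured for 16–30 h at 2000 per well. A small lithium amount accompanied them; after 30 min at 37C, IP1 was quantified by TR-FRET.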
# KinaseGlo FLuc – counter-screen: inhibitors of Kinase-Glo firefly luciferase. Kinase-Glo luciferase, ATP luminescence, 8 min. Potency, µM (highest dose often 38.3 µM), inactives show at the highest dose activity change, negative = inhibition, actives largely listed as inhibitors. 200,000 tested, 0.28% active; active = well fitted curve in the direction sought with a large enough effect; inconclusive = small, poorly fitted or top-dose-only effect, or another doubt; inactive = no such curve, though single readings can be large; an effect the other way counts as inactive or inconclusive; also: nearly all actives have a fitted effect of over 60% in size
#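 Luminescence was the read-out, taken after 8-minute incubation at ambient temperature. Luciferase turned over luciferin with 10 uM ATP in imidazole pH 7.2 buffer containing KCl, MgCl2, Tween 20 and BSA.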
# Lamin A splicing – changes lamin A minigene splicing in HeLa cells; HeLa LMNA splicing GFP/RFP minigene ratio, 48 h; Potency, µM (titrated, usually from 46.1 µM), inactives show top-dose ratio change, negative = inhibition, hits mostly inhibitors; 200,000 tested, 0.01% active; active = well fitted inhibition curve with a large enough effect in the signal ratio, with a control signal flat, not every such curve was filed as active; inconclusive = small, poorly fitted or top-dose-only effect, or effect the other way, or a change in a side signal; the % refers to the signal ratio
#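 S3 HeLa cells stably expressing lamin A-EGFP splicing minigene plus DsRed2, 600 cells/well, 48 h compound exposure at 37C. Laser-scanning cytometry; analysed as GFP (500-530 nm)/RFP (575-640 nm) total intensity ratio; 0.5% DMSO vehicle.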
# ALDH1A1 inh – inhibitors of human aldehyde dehydrogenase 1A1; P00352; Purified ALDH1A1, NADH fluorescence, propionaldehyde substrate; Potency, µM (top dose mostly 75.3 µM), without a hit: at the highest dose activity, negative = inhibition, most hits filed as inhibitors; 220,000 tested, 7.3% active;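 also: plate controls were no enzyme wells and a reference inhibitor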
# HPGD inh – blocks human HPGD enzyme activity. 150,000 tested, 4.3% active. Potency, µM, for inactives: at the top dose activity change, negative = inhibition, most hits filed as inhibitors. AID 894. P15428. purified HPGD, NADH fluorescence kinetic, PGE2 substrate
# Target sequence (P15428 whole entry, looked up): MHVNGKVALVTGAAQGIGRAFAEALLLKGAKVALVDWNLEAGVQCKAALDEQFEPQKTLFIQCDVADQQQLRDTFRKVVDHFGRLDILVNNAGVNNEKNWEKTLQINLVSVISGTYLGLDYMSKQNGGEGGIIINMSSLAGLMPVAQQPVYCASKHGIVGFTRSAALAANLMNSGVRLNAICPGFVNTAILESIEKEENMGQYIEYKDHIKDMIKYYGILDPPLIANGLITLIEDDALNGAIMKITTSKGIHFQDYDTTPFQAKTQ
#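 20 nM HPGD preincubated 15 min at room temperature with compound in 50 mM Tris-HCl pH 8, 0.01% Tween 20. Started with 1 mM NAD+ and 30 uM prostaglandin E2; NADH fluorescence (360/450 nm) read 5 times over 30-s intervals, last minus first.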
# An asterisk follows results filed as active; ? = inconclusive; . = no result shown; [ ] = dose if it differs, or a comment. Unless noted, calls follow the shape of the dose curve; as a rule, active = well fitted inhibition curve with a large enough effect (not every such curve was filed as active); inconclusive = small, poorly fitted or top-dose-only effect, or another doubt; inactive = no such curve, though single readings can be large or run the other way. Unless noted, % is scaled to controls: 0 for no effect and ±100 for the full control effect; potency is read from the fitted curve at half-maximal effect.
SMILES,IMPase Li inh,KinaseGlo FLuc,Lamin A splicing,ALDH1A1 inh,HPGD inh
CCOCc1nnc(NC(=O)c2cc(OC)cc(OC)c2)s1,-3%,5%,-3%[46 µM],-8%,.
C(=C1/CCCC2=C1Nc1ncnn1C2c1ccccc1)/c1ccccc1 (centres undefined),-17%[38.3 µM],-1%,?,5%,25µM*
Cc1cc(C)nc(NCCC(=O)O)n1,8%,0%,-4%[46 µM],4%,.
O=C(COC(=O)Cc1ccc(Br)cc1)NCc1ccc(F)cc1,2%,1%,3%[46 µM],?,.
Cc1c(NC(=O)c2ccco2)cccc1C(=O)NN1C(=O)c2ccccc2C1=O,2%,-2%,.,-6%,.
Cc1ccc(/C([O-])=C(/C(=S)NCCN2CCOCC2)[n+]2ccccc2)cc1[N+](=O)[O-],19%,1%,9%[46 µM],22µM*,.
COc1ccc(OCC(=O)Nc2ccc(N3CCOCC3)cc2)c([N+](=O)[O-])c1,0%,0%,.,28µM*,.
CCc1nnc(NC(=O)CSc2nnc(-c3ccco3)n2C)s1,3%[38.3 µM],-2%,2%,3%,-3%
O=C(COc1ccc(Cl)cc1Cl)NC(=O)N1CCCCC1,24%[38.3 µM],-8%,10%,4%,16µM*
CCOC(=O)C1CCCN(S(=O)(=O)c2ccc(OC)cc2)C1 (centres undefined),20%[38.3 µM],-2%,1%,3.2µM*,-5%
COc1ccc(C2C=C(C34CC5CC(CC(C5)C3)C4)NC(=S)N2)cc1 (centres undefined),1%,0%,?,4µM*,0%
O=C(CCSc1ccccc1)NCC1CCCO1 (centres undefined),15%[38.3 µM],-3%,-8%,-2%,16µM*
CC1(C)CC(=O)C(C(c2ccncc2)C2C(=O)CC(C)(C)CC2=O)C(=O)C1,-5%[38.3 µM],-3%,1%,-8%,2%
CC(C)(C)NS(=O)(=O)c1cccc(S(=O)(=O)c2cccc(S(=O)(=O)NC(C)(C)C)c2)c1,-14%[38.3 µM],10%,?,5%,20µM*
CCOc1cc(C2C(C(=O)c3ccc(C)o3)=C(O)C(=O)N2CCc2ccccc2)ccc1O (centres undefined),-13%[38.3 µM],-1%,-4%,-4%,-12%
OCCNc1nc(-c2ccccc2)c2cc(Cl)ccc2n1,12%,-1%,.,?,.
O=C(C1=C[C@H](c2ccccc2)C[C@H](OCc2ccc(CO)cc2)O1)N1CCN(Cc2ccccc2)CC1,10%,.,.,14µM*,.
COc1ccc(NC(=O)CN2CCN(C3c4ccccc4-c4ccccc43)CC2)cc1,9%[38.3 µM],0%,?,22µM*,-10%
O=C(CCn1nc(-c2ccccc2)c2ccccc2c1=O)NCC1CCCO1 (centres undefined),-1%[38.3 µM],1%,?,?,28µM*
COc1ccc(N2CCCn3c2nc2c3c(=O)n(Cc3ccc(C)cc3)c(=O)n2C)c(OC)c1,1%,-1%,?,?,.
CC(=O)C1=NN(c2ccccc2)C(c2ccc3c(c2)OCO3)N1c1ccc(N2CCOCC2)cc1 (centres undefined),1%,-3%,?,?,-14%
Cc1nc(CN(C)C(=O)c2cc(COc3ccc4ncccc4c3)on2)cs1,24%,0%,7%[46 µM],?,.
O=C(N/N=C/c1coc2ccccc2c1=O)c1cccc([N+](=O)[O-])c1,-2%,-1%,-6%[46 µM],28µM*,.
O=C(COc1ccc(S(=O)(=O)NC2CCCCC2)cc1)NCCC1=CCCCC1,9%,1%,2%,7.1µM*,-6%
S=c1[nH]c2ccc(Cl)cc2s1,.,.,14%[46 µM],1.3µM*,.
SMILES,IMPase Li inh,KinaseGlo FLuc,Lamin A splicing,ALDH1A1 inh,HPGD inh
CCNC(=O)C1CCN(S(=O)(=O)c2ccc3c(c2)CCCN3C(C)=O)CC1,.,.,15%[46 µM],.,.
CCOC(=O)c1sc(=S)n(-c2cc(F)ccc2F)c1N,-9%[38.3 µM],2%,?,20µM*,25µM*
COc1ccc(-c2cc(C(F)F)n3ncc(C(=O)N4CCCc5ccccc54)c3n2)cc1,13%,-1%,17%[46 µM],11%,.
Cc1sccc1C1C(C#N)=C(N)SC(N)=C1C#N,?,-2%,12%,10µM*,-16%
O=S1(=O)CC=C(CSC(=S)NC2CCS(=O)(=O)C2)C1 (centres undefined),4%,-1%,-8%[46 µM],19µM*,.
O=Nc1c(O)[nH]c2ccccc12.[Cu].[O-]/N=C1/C(=[OH+])Nc2ccccc21,-10%,0%[7.66 µM],.,1%[13.5 µM],0%
CCC(C)NC(=O)c1ccccc1NC(=O)CN1C(=O)c2ccccc2S1(=O)=O (centres undefined),17%[38.3 µM],-3%,0%,-5%,-9%
CN1CCN(C(=S)c2ccc(Cl)cc2)CC1,8%[38.3 µM],-2%,-9%,8%,-7%
COc1ccccc1N1CCN(C(CNS(=O)(=O)c2cc(F)ccc2F)c2cccnc2)CC1 (centres undefined),7%,2%,3%,20µM*,-10%
S=C(Nc1cccc(Br)c1)c1ccccc1,3%,-36%,?,3%,13µM*
O=C(O)C1C2C=CC(C2)C1C(=O)Nc1ccc(C(=O)N2CCCCC2)cc1 (centres undefined),15%[38.3 µM],1%,1%,?,1.3µM*
CC(=O)N1CCC2(CCN(Cc3cc(C(F)(F)F)cc(C(F)(F)F)c3)CC2)CC1,0%,-4%,.,6%,-10%
Cc1ccc(C(=O)Cn2nnc(-c3ccccc3-n3cnnn3)n2)cc1,2%[38.3 µM],5%,8%,?,-12%
CCC(CC)C(=O)Nc1cccc(SC)c1,15%,-1%,-3%[46 µM],5%,.
C=CCn1c(NC(=O)c2ccc(Br)o2)c(S(=O)(=O)c2ccccc2)c2nc3ccccc3nc21,10µM*,-1%,?,?,?
COc1ccc(C(=O)C2CCCN(C(=O)C3=CCCC3)C2)cc1OC (centres undefined),-1%,-3%,?,-8%,.
COc1ccc(C)cc1NC(=O)CNc1ccc(C(C)=O)cc1,-2%,1%,-10%,?,-14%
Cc1ccc(C(O)(C(=O)NN(C(=O)c2ccccc2)c2ccccc2)c2ccc(C)cc2)cc1,14%,2%,-20%,4%,0%
NC(=O)c1c(NC(=O)CSc2nnc(-c3ccccc3)n2CC2CCCO2)sc2c1CCC2 (centres undefined),19%[38.3 µM],2%,-6%,28µM*,?
COc1cc2c(cc1NC(=O)CSc1nnc(Cc3cccs3)n1C)oc1ccccc12,26%[38.3 µM],3%,1%,14µM*,-17%
CC(C)N(C(=O)c1sc2cc([N+](=O)[O-])ccc2c1Cl)C(C)C,10%[38.3 µM],-7%,2%,?,28µM*
O=C(C1=C[C@@H](c2ccccc2)C[C@@H](OCc2ccc(CO)cc2)O1)N1CCN(Cc2ccc3c(c2)OCO3)CC1,2%,.,.,6%,.
O=C(O)CSc1nnc(SCc2cccc3ccccc23)s1,30%[38.3 µM],17%,4%,?,16µM*
C=CCC(C)(O)c1cccc(Br)c1 (centres undefined),12%,0%,.,13%,-2%
CC(C)CCN(C(=O)Cc1ccc(Cl)c(Cl)c1)c1c(N)n(Cc2ccccc2)c(=O)[nH]c1=O,10%,-1%,?,13%,.
Cc1ccccc1CN1CCCN(CC(=O)Nc2c(C)cccc2C)S1(=O)=O,.,.,-4%[46 µM],.,.
CCc1ccc2nc(N(Cc3cccnc3)C(=O)c3cccs3)sc2c1,.,.,-2%[46 µM],.,.
CCC(CC)C(=O)Nc1cccc(/C(C)=N/NC(=O)c2c(Br)cnn2C)c1,7%[38.3 µM],-2%,8%,-6%,-7%
CC1=Nn2c(nnc2-c2ccco2)SC1,4%[38.3 µM],-1%,5%,18µM*,32µM*
